# PubChem BioAssay AID1159580 (chemical genetic matrix, 2015)
# Screen size: about 5,500 compounds; about 2,000 (36%) were called active. About 18% were inconclusive and are not listed. The list shows a part of the results. Values without a mark were called inactive. Cut-off read from the data, not from the text of the source: active = normalized growth mostly below about 0.91 (no sharp cut-off); inconclusive = no clear call, values can overlap the other calls; inactive = mostly above about 0.92.
# Test: chemical genetic growth profiling, strain panel (AID 1159580);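 note: tested at 20 µM; growth read once vehicle control cultures reached saturation at 30 °C; 1 = growth at the plate median or of vehicle wells; lower values mean less growth of the strain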
# Conditions: S. cerevisiae deletion strains, growth OD
compound,measurement,setting,value
NCCCCCCCCCCN,normalized growth,"locus YAL040C, strain CLN3, hits give low values",1.01
same,normalized growth,"locus YCL061C, strain MRC1 (second series), hits give low values",1.01
same,normalized growth,"locus YDR150W, strain NUM1, hits give low values",1.01
same,normalized growth,"locus YDR363W, strain ESC2, hits give low values",1.03
same,normalized growth,"locus YER002W, strain NOP16, hits give low values",1.01
same,normalized growth,"locus YNL175C, strain NOP13, hits give low values",1.01
same,normalized growth,"locus YNL197C, strain WHI3, hits give low values",1
same,normalized growth,"locus YNL224C, strain SQS1, hits give low values",1
same,normalized growth,"locus YOR083W, strain WHI5 (second series), hits give low values",1.02
same,normalized growth,"locus YPL241C, strain CIN2, hits give low values",1.01
C/C(=N/OC(=O)Nc1ccc(Cl)cc1)c1ccc2c(c1)CCO2,normalized growth,"locus YAR019C, strain CDC15, hits give low values",0.946
same,normalized growth,"locus YBL105C, strain PKC1, hits give low values",0.95
same,normalized growth,"locus YBR135W, strain CKS1, hits give low values",0.954
same,normalized growth,"locus YBR136W, strain MEC1, hits give low values",0.95
same,normalized growth,"locus YBR160W, strain CDC28, hits give low values",0.943
same,normalized growth,"locus YDL017W, strain CDC7, hits give low values",0.947
same,normalized growth,"locus YDL028C, strain MPS1, hits give low values",0.955
same,normalized growth,"locus YDL101C, strain DUN1, hits give low values",0.948
same,normalized growth,"locus YDL108W, strain KIN28, hits give low values",0.966
same,normalized growth,"locus YDL132W, strain cdc53, hits give low values",0.935
same,normalized growth,"locus YDL214C, strain PRR2, hits give low values",0.868
same,normalized growth,"locus YDR052C, strain DBF4, hits give low values",0.957
same,normalized growth,"locus YDR054C, strain cdc34, hits give low values",0.93
same,normalized growth,"locus YDR226W, strain ADK1, hits give low values",0.949
same,normalized growth,"locus YDR477W, strain SNF1, hits give low values",0.853
same,normalized growth,"locus YER123W, strain YCK3, hits give low values",0.858
same,normalized growth,"locus YER133W, strain GLC7, hits give low values",0.837
same,normalized growth,"locus YFL009W, strain cdc4, hits give low values",0.949
same,normalized growth,"locus YFL029C, strain CAK1, hits give low values",0.939
same,normalized growth,"locus YFR003C, strain YPI1, hits give low values",0.959
same,normalized growth,"locus YFR019W, strain FAB1, hits give low values",0.93
same,normalized growth,"locus YFR028C, strain CDC14, hits give low values",0.953
same,normalized growth,"locus YGR040W, strain KSS1, hits give low values",0.835
same,normalized growth,"locus YGR052W, strain FMP48, hits give low values",0.908
same,normalized growth,"locus YGR092W, strain DBF2, hits give low values",0.599
same,normalized growth,"locus YHR030C, strain SLT2, hits give low values",0.607 (active)
same,normalized growth,"locus YHR079C, strain IRE1, hits give low values",0.775
same,normalized growth,"locus YHR082C, strain KSP1, hits give low values",0.838
same,normalized growth,"locus YHR205W, strain SCH9, hits give low values",0.756
same,normalized growth,"locus YIL147C, strain SLN1, hits give low values",0.949
same,normalized growth,"locus YJL095W, strain BCK1, hits give low values",0.69
same,normalized growth,"locus YJL128C, strain PBS2, hits give low values",0.951
same,normalized growth,"locus YJL157C, strain FAR1, hits give low values",0.852
same,normalized growth,"locus YJR016C, strain ILV3, hits give low values",0.938
same,normalized growth,"locus YJR066W, strain TOR1 (second series), hits give low values",0.745
same,normalized growth,"locus YJR066W, strain TOR1, hits give low values",0.727
same,normalized growth,"locus YKL048C, strain ELM1, hits give low values",0.966
same,normalized growth,"locus YKL067W, strain YNK1, hits give low values",0.891
same,normalized growth,"locus YKL101W, strain HSL1, hits give low values",0.92
same,normalized growth,"locus YKL193C, strain SDS22, hits give low values",0.941
same,normalized growth,"locus YKL203C, strain TOR2, hits give low values",0.85
same,normalized growth,"locus YLR113W, strain HOG1, hits give low values",0.755 (active)
same,normalized growth,"locus YLR133W, strain CKI1, hits give low values",0.884
same,normalized growth,"locus YLR403W, strain SFP1, hits give low values",0.777
same,normalized growth,"locus YML070W, strain DAK1, hits give low values",0.874
same,normalized growth,"locus YMR001C, strain CDC5, hits give low values",0.946
same,normalized growth,"locus YMR205C, strain PFK2 (second series), hits give low values",0.908
same,normalized growth,"locus YMR277W, strain FCP1, hits give low values",0.949
same,normalized growth,"locus YNL006W, strain LST8, hits give low values",0.97
same,normalized growth,"locus YNL020C, strain ARK1, hits give low values",0.873
same,normalized growth,"locus YNL161W, strain CBK1, hits give low values",0.951
same,normalized growth,"locus YNL183C, strain NPR1, hits give low values",0.775
same,normalized growth,"locus YNL207W, strain RIO2, hits give low values",0.936
same,normalized growth,"locus YNL222W, strain SSU72, hits give low values",0.954
same,normalized growth,"locus YNL307C, strain MCK1 (second series), hits give low values",0.832
same,normalized growth,"locus YOL078W, strain AVO1, hits give low values",0.951
same,normalized growth,"locus YOL136C, strain PFK27, hits give low values",0.864
same,normalized growth,"locus YOR061W, strain CKA2, hits give low values",0.873
same,normalized growth,"locus YOR119C, strain RIO1, hits give low values",0.894
same,normalized growth,"locus YOR231W, strain MKK1, hits give low values",0.808
same,normalized growth,"locus YOR329C, strain SCD5, hits give low values",0.956
same,normalized growth,"locus YPL031C, strain PHO85, hits give low values",0.806
same,normalized growth,"locus YPL153C, strain RAD53, hits give low values",0.846
same,normalized growth,"locus YPL204W, strain HRR25, hits give low values",0.803
same,normalized growth,"locus YPL209C, strain IPL1, hits give low values",0.956
same,normalized growth,"locus YPL256C, strain CLN2, hits give low values",0.853 (active)
same,normalized growth,"locus YPR025C, strain CCL1, hits give low values",0.955
same,normalized growth,"locus YPR106W, strain ISR1, hits give low values",0.959
same,normalized growth,"locus YPR111W, strain DBF20, hits give low values",0.96
same,normalized growth,"strain NNK1, hits give low values",0.951
same,normalized growth,"strain TSCII, hits give low values",0.938
